# Hit rate of the full screen: of about 220,000 compounds, about 710 (0.32%) were called active. This is one part of a sample in which actives are shown more often than they occur. No stated cut-off is given here; in the data, active means binding response below about 49% or above about 150%; inactive means in between.
# Target: Guanine nucleotide-binding protein G(o) subunit alpha (Homo sapiens) (UniProt P09471)
# Assay: RGS4-Galphao interaction inhibitors and enhancers – biochemical, multiplexed bead flow cytometry, primary screen (AID 1415);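 further: fluorescent Galphao activated with aluminum fluoride binding bead-coupled RGS4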
# Details: at 10 µM, actives lie on both sides
# Sequence of Guanine nucleotide-binding protein G(o) subunit alpha (Homo sapiens) (P09471 whole entry, looked up): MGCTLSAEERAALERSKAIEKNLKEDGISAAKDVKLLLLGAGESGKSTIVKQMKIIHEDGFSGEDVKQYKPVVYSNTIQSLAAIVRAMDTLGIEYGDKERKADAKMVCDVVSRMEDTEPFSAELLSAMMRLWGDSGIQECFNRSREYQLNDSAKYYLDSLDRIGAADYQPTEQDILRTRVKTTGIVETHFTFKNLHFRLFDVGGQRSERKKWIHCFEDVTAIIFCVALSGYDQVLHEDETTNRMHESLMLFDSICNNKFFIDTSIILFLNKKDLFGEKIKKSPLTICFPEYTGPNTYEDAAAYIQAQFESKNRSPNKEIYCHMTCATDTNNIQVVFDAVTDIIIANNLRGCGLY
row,SMILES,binding response (% of control)
1,Cc1ccc(Cn2c(SCC(=O)N/N=C/c3ccccc3OCC(=O)O)nc3ccccc32)cc1,98.8% (inactive)
2,CCCn1nnnc1NC(=O)COc1ccc(Cl)cc1C,22.6% (active)
3,Cc1ccc(N2C(=O)C(Cc3ccccc3)NC2=S)cc1 (stereo unspecified),104% (inactive)
4,COC(=O)c1ccc(CN2CCN(CCCc3ccccc3)C(CCO)C2)cc1 (stereo unspecified),91.5% (inactive)
5,Cc1cc(C)cc(N(C(C)C(=O)Nc2c(C)n(C)n(-c3ccccc3)c2=O)S(C)(=O)=O)c1 (stereo unspecified),102% (inactive)
6,CCCSc1nc(NCc2ccco2)c2c3c(sc2n1)COC(C)(CC)C3 (stereo unspecified),104% (inactive)
7,O=C(OCC1O[C@@H](OC(=O)c2cc(O)c(O)c(O)c2)[C@@H](OC(=O)c2cc(O)c(O)c(O)c2)[C@@H](OC(=O)c2cc(O)c(O)c(O)c2)[C@@H]1OC(=O)c1cc(O)c(O)c(O)c1)c1cc(O)c(O)c(O)c1 (stereo partly specified),1.38% (active)
8,CN1CCN(S(=O)(=O)c2ccc(N3CCN(S(=O)(=O)c4cccs4)CC3)nc2)CC1,101% (inactive)
9,CCN(CC)c1ccc(S(=O)(=O)N2CCOCC2)cc1NC(=O)CSc1cccc[n+]1[O-],91.7% (inactive)
10,Cc1ccc(Cn2ccc(NC(=O)C3C4CCC(C4)C3C(=O)O)n2)cc1 (stereo unspecified),103% (inactive)
11,C=CCn1c(=NC(=O)c2ccc(S(=O)(=O)N3CCCC3)cc2)sc2cc(NC(C)=O)ccc21,94.5% (inactive)
12,O=C(CN1CCCCCC1)N1c2ccccc2Sc2ccc(C(F)(F)F)cc21,89.3% (inactive)
13,O=C(CSc1nnc(-c2cccs2)n1Cc1ccccc1)N1CCc2ccccc2C1,99.4% (inactive)
14,O=C(c1ccc(Br)o1)N(c1ccccn1)C1CCCCC1,92.3% (inactive)
15,COc1cccc2cc(/C(C)=N/NC(=O)c3ccco3)oc12,98% (inactive)
16,COc1cc(NC(=O)CSc2nnc3ccc(-c4ccncc4)nn23)cc(OC)c1,98.4% (inactive)
17,Cc1cs/c(=N\N=C\c2ccc(O)cc2)n1Cc1ccco1,99.6% (inactive)
18,Cc1cc(N2CCOCC2)nc(-c2ccc(Br)cc2)n1,95.9% (inactive)
19,CC(C)Oc1ccc(CC(=O)NNC(=S)Nc2ccc(Br)cc2)cc1,99.3% (inactive)
20,CCOCCCNC(=O)C(NC(=O)c1ccc(=O)[nH]c1)c1ccc(Cl)cc1 (stereo unspecified),98.1% (inactive)
21,CCOC(=O)C1Sc2[nH]c(=O)sc2C(c2ccc(Cl)cc2)C1C(=O)OCC (stereo unspecified),-41.2% (active)

row,SMILES,binding response (% of control)
1,Cc1nc(NNC(=O)c2ccccc2)cc(-c2ccccc2)n1,101% (inactive)
2,Cc1ccc2[nH]c(=O)c(CN3CCCCC3)c(-c3ccccc3)c2c1,101% (inactive)
3,Cc1nc2cc(NC(=O)NC3CC3)ccc2n1C,103% (inactive)
4,COc1cc(/C=C/C(=O)N2c3ccccc3Sc3ccc(C(F)(F)F)cc32)cc(OC)c1OC,103% (inactive)
5,C=C(C)C(=O)Nc1cccc(C2=NOC3(C2)C[C@H](C(N)=O)N(C(=O)C(c2ccccc2)c2ccccc2)C3)c1 (stereo partly specified),100% (inactive)
6,Cc1cnc(C(=O)OCC(=O)N2CCc3ccccc32)cn1,104% (inactive)
7,Cc1ccc(NC(=O)c2oc(=O)c3ccccc3c2-c2ccccc2)c(C)c1,105% (inactive)
8,O=C(CSC1=NCCS1)Nc1nc(-c2ccccc2)cs1,83.7% (inactive)
9,Cc1cc2nc(C)n(CCCNC(=O)Nc3ccccc3)c2cc1C,158% [activator] (active)
10,CCN(CC)CCOc1ccc2c(c1)C(=NNC(=O)c1ccccn1)c1cc(OCCN(CC)CC)ccc1-2,172% [activator] (active)
11,N#Cc1nc(-c2ccc(OCc3ccccc3)cc2)oc1NCCCN1CCOCC1,100% (inactive)
12,C/C=C\C=C\C(=O)N1CC2(CC(c3cccc(NC(=O)/C(C)=C\C)c3)=NO2)C[C@H]1C(N)=O (stereo partly specified),103% (inactive)
13,NS(=O)(=O)c1ccc(Nc2nc(-c3ccccc3)cs2)cc1,106% (inactive)
14,CCOC(=O)NNc1cc(C(F)(F)F)ccn1,169% [activator] (active)
15,O=C(COc1ccccc1)N1CCc2ccccc2C1,103% (inactive)
16,COc1cc(OC)nc(NC(=O)CCl)n1,101% (inactive)
17,CC(CC(=O)C1C(C)C=CCC1(C)C)NNC(N)=O (stereo unspecified),101% (inactive)
18,CCOc1ccccc1NC(=O)CCN1CCN(S(=O)(=O)c2ccc(OC)cc2)CC1,97% (inactive)
19,N#Cc1ccc(CSc2nnc3ccccn23)cc1,101% (inactive)
20,Oc1ccc(N=Nc2nccs2)c(O)c1,-21.6% (active)
21,O=C(O)CCCCCNc1ncnc2ccc(Br)cc12,98% (inactive)

row,SMILES,binding response (% of control)
1,Cc1ccc(OCC(=O)Nc2nnc(-c3ccco3)s2)cc1,102% (inactive)
2,O=C(CSc1ccc2nnc(-c3ccccc3)n2n1)N1CCCc2ccccc21,156% [activator] (active)
3,CCC(C)NC(=O)Cn1nc(C(F)(F)F)c2c1CCC2 (stereo unspecified),101% (inactive)
4,CCCCOC(=O)Cn1c(=N)n(CCN(CC)CC)c2ccccc21,184% [activator] (active)
5,CCN(C(=O)COC(=O)c1cc(S(=O)(=O)N2CCc3ccccc32)ccc1OC)C1CCS(=O)(=O)C1 (stereo unspecified),104% (inactive)
6,Cc1ccsc1/C=N/Nc1ccc(Cl)nn1,108% (inactive)
7,O=S(=O)(c1ccccc1)N(CC(O)CN1CCCCC1)c1ccccc1 (stereo unspecified),103% (inactive)
8,CCOC(=O)c1c(C)[nH]c(C2=NNC(=NC(C)COC)SC2)c1C (stereo unspecified),92.4% (inactive)
9,COCCCN1C(=O)C(=O)/C(=C(/O)c2ccc3c(c2)CC(C)O3)C1c1cccnc1 (stereo unspecified),95% (inactive)
10,CCn1c(=N)n(CC(=O)c2cccc(OC)c2)c2ccccc21,98.3% (inactive)
11,O=C(CCc1ccccc1)NNC(=O)c1ccc(Br)cc1,109% (inactive)
12,COCCCNC(=O)CN1CCN(Cc2ccccc2Cl)C1=O,103% (inactive)
13,Cc1cc(C)cc(N(CC(=O)Nc2c(C)n(C)n(-c3ccccc3)c2=O)S(C)(=O)=O)c1,-43.6% (active)
14,CCNC(=O)CC1C(=O)N(c2ccc(F)cc2)C(=O)N1CCc1sccc1C (stereo unspecified),99.7% (inactive)
15,CCCNC(=S)NC1CC2CCCC(C1)N2CC(C)C (stereo unspecified),99.3% (inactive)
16,CCCCCCCN=C(C)c1ccccc1O,103% (inactive)
17,CC1CCN(C(=S)NC2CC3CCC2C3)CC1 (stereo unspecified),107% (inactive)
18,CCOc1cc(NC(=O)c2ccccn2)c(OCC)cc1NC(=O)c1ccc(OC)cc1,102% (inactive)
19,CCOC(=O)c1c(Cc2ccc(Cl)cc2)c[nH]c1C,102% (inactive)

# — PubChem BioAssay AID1415 (NMMLSC, 2008)
